Bioassay records from PubChem.
An excerpt weighted towards active compounds, which were near 3.7% of everything screened.
V-ATPase pHluor = alters yeast V-ATPase proton transport | S. cerevisiae, pHLuorin cytosolic pH fluorescence | response, % at 10 µM | 350,000 tested, 0.37% active | AID 504577; in the data active = response mostly above about 7.3%, no sharp cut-off; inactive = mostly below about 5.4%; also: actives read high
tim10-1 inh = inhibits growth of tim10-1 mutant yeast. S. cerevisiae tim10-1 ts strain growth, BacTiter-Glo, 24 h. inhibition, % at 20 µM. 330,000 tested, 2.2% active. AID 463190;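 active = inhibition of at least 40%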;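 also: mutant grown at 25 °C; 0% = DMSO wells with yeast and 100% = wells holding no yeast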
TIM10 inh = inhibits growth of TIM10 yeast strain. S. cerevisiae TIM10 strain growth, BacTiter-Glo luminescence, 24 h. inhibition, % at 10 µM. 330,000 tested, 1.4% active. AID 463195;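 active = inhibition of 40% or more at the single tested concentration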;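 also: wild-type TIM10 isogenic control strain grown at permissive 25 °C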
tim23-1 inh = tim23-1 yeast growth inhibition. S. cerevisiae tim23-1 growth, BacTiter-Glo luminescence, 24 h. inhibition, % at 20 µM. 330,000 tested, 1.3% active;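 active = growth inhibition of the mutant yeast at or above 50%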;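 also: temperature-sensitive mutant grown at 25 °C; plate controls were DMSO-treated mutant yeast for no effect and medium wells lacking yeast for full effect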
PfHsp90 yeast 2 = inhibits growth of yeast expressing Plasmodium falciparum Hsp90. S. cerevisiae expressing PfHsp90, BacTiter-Glo ATP, 48 h; yeast lacking PDR1 and PDR3 efflux regulators. inhibition, % at 9.4 µM. 310,000 tested, 0.32% active. AID 504621;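 active = every replicate shows inhibition above about 80%, whatever the replicate mean, limit read from the data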;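 also: 0% = DMSO neutral controls and 100% = 20 µM radicicol positive controls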
VATPase regulator = regulators of yeast V-ATPase proton transport; shares compounds with V-ATPase pHluor; S. cerevisiae pHLuorin cytosolic pH; response, % at 10 µM; 980 tested, 2% active; AID 602197; in the data active = response above about 24%;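 also: plate controls were vehicle wells for no effect and positive control wells for full effect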
* marks the source's active call; other numbers are inactive results; . = not tested or not shown.

SMILES	V-ATPase pHluor	tim10-1 inh	TIM10 inh	tim23-1 inh	PfHsp90 yeast 2	VATPase regulator
COc1ccc(CC(=O)OCC(=O)NC2CCCC(C)C2C)cc1OC (stereo not given)	-2	13	10	22	.	.
O=C(Nc1cc2c(cc1Br)OCCCO2)c1cccnc1	9.4*	-12	9	-1	17	6
COc1cc(-c2nc(-c3cccc(C)c3)no2)cc(OC)c1OC	8.1*	39	30	21	-24	0
O=C(COc1ccc(Br)cc1)N(Cc1nnc(-c2ccccc2Cl)o1)C1CC1	-3	.	.	.	.	.
Cc1nc2nc(C)n(CCN3CCOCC3)c(=O)c2c(-c2cccc([N+](=O)[O-])c2)c1C(=O)CCCCCCCCCCN1CCC(c2ccccc2)(c2ccccc2)CC1	0	.	.	.	0	.
COc1ccc2sc3ccccc3c(=O)c2c1	-3	9	26	33	-9	.
O=C(CCCC(=O)N1CCCC1)N1CCCC1	5	7	-19	7	-24	.
CCOc1ccc(C(C)NC(=O)c2cc(=O)[nH]c3ccccc23)cc1OCC (stereo not given)	2	-15	0	3	-3	.
COc1ccc(N(CC(=O)N2CCN(c3ccc(Cl)cc3)CC2)S(=O)(=O)c2c(C)n[nH]c2C)cc1	7.4*	-7	7	3	-4	-1
C#CCOCCOCCOCCNc1nc(N2CCN(C(=O)[C@H](CCC(=O)O)n3cc(CN)nn3)CC2)nc(N2CCN(C(=O)[C@H](CCCCN)n3cc([C@@H](N)CC(N)=O)nn3)CC2)n1	7.9*	-8	5	-9	20	-2
Cc1cc(C(C)(C)C)ccc1OCCCCN1CCCC1	-3	-6	20	-4	-14	.
Cc1ccc(S(=O)(=O)N2C[C@@H](C)[C@]3(C2)[C@H](O)[C@H](OC(=O)NCc2ccco2)C[C@H]2C(=O)N(c4ccccc4)C(=O)[C@H]23)cc1	-3	.	.	.	.	.
O=C(CN1Cc2ccccc2C1=O)Nc1ccc2c(c1)OCCO2	11*	5	-1	20	10	-3
CN(C(=O)COC(=O)c1ccc(Cl)cc1N)C1CCS(=O)(=O)C1 (stereo not given)	11*	-4	17	-2	-2	-1
O=C(Nc1ccc(F)cc1)Nc1cc(S(=O)(=O)N2CCOCC2)ccc1N1CCCC1	8.6*	7	-4	2	-6	-3
O=Cc1c[nH]c2ccc(C(=O)c3ccccc3)cc12	-3	-11	0	7	8	.
Cn1c(=O)c2c(nc(CN3CCN(Cc4ccccc4)CC3)n2Cc2cccc(Cl)c2)n(C)c1=O	1	18	9	17	10	.
Cc1cc2c(cc(C(=O)N3CCC(C(=O)N4CCCC4)CC3)n2Cc2c(F)cccc2Cl)o1	10*	3	-9	13	-37	2
CN1C(=O)N(C)C2(c3ccccc3)Nn3c(s/c(=C/c4ccccc4)c3=O)=NC12c1ccccc1 (stereo not given)	23*	-1	-2	-11	-18	0
Cc1nnc(N/N=C/c2cccc(C(F)(F)F)c2)n1N	1	13	18	7	4	.
COc1ccc(NS(=O)(=O)CC(C)C)c(OC)c1	11*	4	-12	15	6	0
CC/C(Cc1ccccc1)=N/NC(=O)CNC(=O)c1ccc(Cl)cc1Cl	1	12	-2	5	-1	.
Cc1ccccc1OCC(=O)NC(=S)Nc1ccccc1N1CCN(S(C)(=O)=O)CC1	0	4	16	8	-6	.
Cc1ccc(Cn2ccc(O)c(Cc3ccccc3)c2=O)cc1	-1	-13	-4	-7	3	.
O=C(NC1CCCCC1)Sc1ccc(Cl)cc1	8.0*	33	6	39	-17	8
SMILES	V-ATPase pHluor	tim10-1 inh	TIM10 inh	tim23-1 inh	PfHsp90 yeast 2	VATPase regulator
Cc1ccccc1/C=N/Nc1ccnc2cc(Cl)ccc12	3	.	.	.	-13	.
Cc1c(C)c2cc(Cl)c(OCC(=O)NCCCN3CCCC3=O)cc2oc1=O	11*	.	.	.	.	2
COc1ccc(NC(=O)c2cccc(OS(=O)(=O)N(C)C)c2)cc1	0	11	5	-12	-18	.
COc1ccc(C)cc1S(=O)(=O)NCC(c1ccc2c(c1)OCO2)N1CCOCC1 (stereo not given)	11*	18	11	7	.	-4
O=C(c1ccc(F)cc1)C1CCN(C(=S)Nc2ccccc2Cl)CC1	-2	10	3	14	-10	.
Cn1c(N)c(C(=O)COC(=O)CSc2cccc3cccc(Cl)c23)c(=O)n(C)c1=O	-2	0	-8	-6	4	.
COc1ccc(C(=O)COC(=O)/C=C/c2ccccc2[N+](=O)[O-])cc1	14*	-6	-4	17	.	0
COc1ccc(CC(=O)OC(C)C(=O)c2ccc(C)cc2)cc1 (stereo not given)	8.3*	13	-5	6	3	-3
Cc1nn(-c2ccc(Cl)cc2)c(=O)c2c(C)noc12	-1	-5	4	14	6	-2
O=C(O)CCCC(=O)N1CCCC1	12*	-9	-19	-1	13	-2
CN(CC(=O)Nc1ccccc1Cl)C(=O)C1CSC2(C)CCC(=O)N12 (stereo not given)	2	-10	6	3	2	.
NS(=O)(=O)c1ccc(CCNS(=O)(=O)c2ccc3c(c2)NC(=O)CO3)cc1	9.4*	-3	5	-3	-50	2
O=C(COC(=O)c1cnc(Cl)c(Cl)c1)NCCC1=CCCCC1	65*	16	-17	3	-72	5
COCCNC(=S)Nc1ccccc1Cc1ccccc1	0	7	14	-2	13	.
CC(NC(=O)c1ccc(F)cc1)C(=O)NC1=NCCS1 (stereo not given)	-4	-4	7	-2	16	-2
CCOC(=O)C(CCCOc1ccc(C)cc1)C(=O)OCC	9.6*	0	-21	-2	-9	-6
O=C1CC(=O)C(n2cncn2)C(c2ccc(Cl)cc2)C1 (stereo not given)	7.5*	6	5	11	8	2
NS(=O)(=O)c1ccc(N2N=C(c3ccccc3)CC2c2cccc(F)c2)cc1 (stereo not given)	0	.	.	.	-24	.
O=C(CN1CCN(S(=O)(=O)c2ccc(Cl)c(Cl)c2)CC1)N1CCCC1	-1	-2	8	5	-36	.
CCCCCCSc1nsc(NC(C)=O)n1	11*	-5	-1	11	3	4
O=S(=O)(c1ccc(Br)s1)N1CCN(c2ncccn2)CC1	8	5	-12	8	-41	.
CC(C)[C@H](NC(=O)c1ccco1)C(=O)Nc1ccc(N2CCCCCC2)cc1	-4	.	.	.	.	.
CC(Oc1ccccc1)C(=O)NC1=NCCS1 (stereo not given)	7.3*	-14	8	0	-11	-2
O=C(O)/C=C/c1ccc2ccccc2n1	-1	8	9	11	-9	.
COc1cccc(NC(=O)CCC2CCN(C(=O)C3CC=CCC3)CC2)c1 (stereo not given)	4	11	9	12	12	.
COc1ccc(COc2cccc3ccc(C)nc23)cc1F	-3	14	22	27	25	.
COc1ccc(C2C(C#N)=C(N)Oc3cc(C)[nH]c(=O)c32)cc1OC (stereo not given)	-4	-12	8	-2	6	.
CCCn1c(N)c(N(CCOC)C(=O)CSCC(=O)Nc2ccc(OC)cc2)c(=O)[nH]c1=O	-8	-23	-6	-9	.	.
